According to PubChem BioAssay (EPA / NIEHS):
Records with an inconclusive call do not appear. Activity calls are given as the source filed them. How the source made its calls, unless noted: active means hit-call score of the fitted dose curve at least 0.9, where 1 is the maximum; inconclusive means response in the unintended direction; inactive means score below 0.9.

Columns and labels:
[1] = STM_H9_CystineISnorm_perc: Stemina devTOX quickPredict H9 human embryonic stem cell (hESC)-based Assay for Cystine (CYSS) Metabolite Biomarker, Normalized (AID 2283713; active means hit-call score of the fitted dose curve at least 0.9, where 1 is the maximum; inactive means score below 0.9)
In short: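 Cystine in spent media from the last 24 h of a 72 h H9 hESC exposure (daily re-dosing), measured by UPLC-HRMS. Values normalized to isotopic internal standard, then to 0.1% DMSO; viability via CellTiter-Fluor.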

[2] = STM_H9_OrnCyssISnorm_ratio: Stemina devTOX quickPredict H9 human embryonic stem cell (hESC)-based Assay for Ornithine (ORN):Cystine (CYSS) Ratio (AID 2283714)
In short: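 Ratio of internal-standard-normalized ornithine to cystine, measured by UPLC-HRMS in spent media from the last 24 h. H9 cells kept pluripotent, dosed 72 h with daily media and compound renewal; DMSO 0.1% serves as baseline.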

[3] = CEETOX_H295R_MTT_cell_viability: Viability Assessment in the CeeTox HT-H295R MTT Assay (AID 2283718; active means hit-call score of the fitted dose curve at least 0.9, where 1 is the maximum; inactive means score below 0.9)
In short: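 MTT reduction (0.5 mg/ml, 4 h at 37 C; absorbance at 570 and 650 nm) gave viability as background-corrected percent change versus controls. H295R cells had 48 h forskolin (10 uM) prestimulation, then 48 h chemical exposure at 0.1% DMSO.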

[4] = Tanguay_ZF_120hpf_ActivityScore_legacy: (Legacy) Oregon State University Tanguay Lab 120 Hour Post-fertilization zebrafish Assay Score for Activity (AID 2283742);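 on AC50: dechorionated Tropical 5D wild-type zebrafish embryos held singly per well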
In short: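 Binary scoring of mortality and morphology by brightfield at 24 and 120 hpf, summarised into one activity score from 18 components relative to DMSO. Wild-type Tropical 5D zebrafish, chorion removed at 4 hpf, static exposure 6–120 hpf, 28 °C.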

[5] = ArunA_CellTiter_hNC: Viability Assessment in the ArunA Biomedical's Oris Neural Crest (hNC) Cell Migration Assay (AID 2283752)
In short: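 After a 72 h chemical exposure, viability of hNC cells is read with CellTiter Aqueous One and fitted as signal loss relative to DMSO. Cells were seeded at 60,000/well on Matrigel and cultured 16 h at 37 C beforehand.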

[6] = ArunA_CellTiter_hNP: Viability Assessment in the ArunA Biomedical's Oris Neural Crest (hNC) Cell Migration Assay (AID 2283753)
In short: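 Viability read with CellTiter 96 Aqueous One after 72 h chemical exposure of human hNP1 neuroprogenitors, which were plated on Matrigel in LIF/bFGF medium 16 h beforehand. Endpoint fitted in positive direction relative to DMSO.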

[7] = ArunA_Migration_hNP: ArunA Biomedical's Oris Neuroprogenitor (hNP) Cell Migration Assay (AID 2283754)
In short: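 Readout is calcein-AM fluorescence (ex494/em517) of cells migrating into the detection zone, relative to DMSO. hNP1 cells (H9-derived) grown on Matrigel behind stoppers 16 h, then stoppers pulled and chemical applied 72 h; cytochalasin D as control.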

[8] = ArunA_Migration_hNC: ArunA Biomedical's Oris Neural Crest (hNC) Cell Migration Assay (AID 2283755)
In short: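 Calcein-AM fluorescence (ex494 nm/em 517 nm) in the stopper-defined detection zone quantifies migration of hNC cells after 72 h chemical exposure; 60,000 cells/well plated on Matrigel with LIF and bFGF, 16 h pre-incubation. DMSO baseline.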

[9] = ArunA_NOG_NucleusCount: ArunA Biomedical's Neurite Outgrowth (NOG) Assay for Nucleus Count (AID 2283756)
In short: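 Viable neuron count, from Hoechst nuclei passing size and intensity gates, imaged at 20x on differentiated H9-derived human neurons. Exposure lasted 48 h from seeding; activity was scored relative to DMSO.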

Q: With CC(C)Nc1nc(Cl)nc(NC(C)C)n1 as the compound, how does the AC50 [1] read?
A: 5.93 µM (active)

Q: What about the AC50 [2] of the same compound?
A: 5.16 µM (active)

Q: And the outcome [3]?
A: inactive

Q: And the outcome [4]?
A: inactive

Q: For Clc1cccc(C(Cl)(Cl)Cl)n1, which outcome [1] is on record?
A: inactive

Q: And the outcome [4]?
A: inactive

Q: What does the source list for CCC(C)n1c(=O)[nH]c(C)c(Br)c1=O (stereo unspecified)?
A: outcome [1]: inactive; outcome [3]: inactive; outcome [4]: inactive

Q: Which outcome [1] does the source give for N#CN=C1SCCN1Cc1ccc(Cl)nc1 here?
A: inactive

Q: What about the outcome [2] of the same compound?
A: inactive

Q: What about the outcome [3] of the same compound?
A: inactive

Q: And the outcome [4]?
A: inactive

Q: With CS(=O)(=O)c1ccc(C(=O)C2C(=O)CCCC2=O)c([N+](=O)[O-])c1 as the compound, how does the outcome [1] read?
A: inactive

Q: What about the outcome [2] of the same compound?
A: inactive

Q: What about the outcome [4] of the same compound?
A: inactive

Q: For COc1cc(OC)nc(NC(=O)NS(=O)(=O)c2ncccc2OCC(F)(F)F)n1, which outcome [1] is on record?
A: inactive

Q: And the outcome [4]?
A: inactive

Q: What does the source list for COc1ccc(-c2ccccc2)cc1NNC(=O)OC(C)C?
A: AC50 [1]: 30.5 µM (active); AC50 [2]: 36.1 µM (active); outcome [4]: inactive; outcome [5]: inactive; outcome [6]: inactive; outcome [7]: inactive; outcome [8]: inactive; outcome [9]: inactive

Q: With CC(C)C1(C)N=C(c2ncccc2C(=O)O)NC1=O (stereo unspecified) as the compound, how does the outcome [1] read?
A: inactive

Q: What about the outcome [4] of the same compound?
A: inactive

Q: And the outcome [5]?
A: inactive

Q: What about the outcome [6] of the same compound?
A: inactive

Q: And the outcome [7]?
A: inactive

Q: What about the outcome [8] of the same compound?
A: inactive

Q: And the outcome [9]?
A: inactive

Q: For CC1(C)CON(Cc2ccccc2Cl)C1=O, which AC50 [1] is on record?
A: 72.5 µM (active)

Q: And the AC50 [2]?
A: 68.8 µM (active)

Q: And the outcome [3]?
A: inactive

Q: And the outcome [4]?
A: inactive

Q: What does the source list for N#Cc1c[nH]cc1-c1cccc2c1OC(F)(F)O2?
A: AC50 [1]: 29.4 µM (active); AC50 [2]: 32.8 µM (active); AC50 [4]: 26.9 µM (active)

Q: Which outcome [3] does the source give for CC(C)NC(=O)N1CC(=O)N(c2cc(Cl)cc(Cl)c2)C1=O here?
A: inactive

Q: And the outcome [4]?
A: inactive

Q: With CCCN(CC)CC1COC2(CCC(C(C)(C)C)CC2)O1 (stereo unspecified) as the compound, how does the AC50 [1] read?
A: 1.03 µM (active)

Q: What about the AC50 [2] of the same compound?
A: 1.3 µM (active)

Q: And the outcome [3]?
A: inactive

Q: What about the outcome [4] of the same compound?
A: inactive

Q: Which outcome [1] does the source give for O=C(Nc1ccccc1-c1ccc(Cl)cc1)c1cccnc1Cl here?
A: inactive

Q: What about the AC50 [2] of the same compound?
A: 72.1 µM (active)

Q: What about the outcome [3] of the same compound?
A: inactive

Q: What about the outcome [4] of the same compound?
A: inactive

Q: Which results are given for O=C1C2CC=CCC2C(=O)N1SC(Cl)(Cl)Cl (stereo unspecified)?
A: outcome [1]: inactive; outcome [3]: inactive; AC50 [4]: 43.5 µM (active)

Q: With CC1(C)CCC(=Cc2ccc(Cl)cc2)C1(O)Cn1cncn1 (stereo unspecified) as the compound, how does the AC50 [1] read?
A: 28.9 µM (active)

Q: What about the AC50 [2] of the same compound?
A: 35 µM (active)

Q: And the outcome [3]?
A: inactive

Q: And the outcome [4]?
A: inactive

Q: Which AC50 [1] does the source give for Cc1cc(C)nc(Nc2ccccc2)n1 here?
A: 7.74 µM (active)

Q: What about the outcome [4] of the same compound?
A: inactive

Q: Which results are given for CCSC(=O)N1CCCCCC1?
A: outcome [3]: inactive; outcome [4]: inactive
